20 molecules from PubChem BioAssay (NCI) can be followed below.

This is part of a sample that, as a whole, favours compounds with a hit. Of some 79,000 tested, about 15% had one in any assay. Values without a mark were called inactive. The source made the active and inactive calls. Cut-off read from the data, not from the text of the source: active = growth inhibition above about 70%; inactive = the rest.

The experiment in a line: NCI Yeast Anticancer Drug Screen. Data for the mlh1 rad18 strain (AID 175). The settings on record: S. cerevisiae mlh1 rad18 strain growth inhibition; at 50.0 µM; active compounds read high. The gist of the method:
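Cells of a genetically altered yeast strain, deficient in DNA damage repair, were treated with compound. Their growth was then compared with that of vehicle-treated cultures to give inhibition.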
Consider `CCCc1cc(C(=O)OCC)cc(CCC)c1O`, for which the growth inhibition is 93.5% (active).

For `CC(C)[N+]([O-])(CCCNc1c2ccccc2nc2cccc([N+](=O)[O-])c12)C(C)C`, the growth inhibition is 95.2% (active). With `COc1cc2c3c(cccc3c1)C(=O)N(CCN(C)C)C2=O`, the growth inhibition was -50.4%. As for `NC(=O)NN=C(CS)CS`, the figure is 84.8% (active). As for `Cc1ccc(NC(=O)/C(Cl)=C(\Cl)C(=O)O)cc1C`, the figure is 99.3% (active). As for `CCN(CC)CC[n+]1ccc2c(C)c3[nH]c4ccc(O)cc4c3c(C)c2c1`, the figure is 27.8%.

For the molecule `CC(CC(C)(C)[N+](C)(C)C)[N+](C)(C)C` (stereo not given), the growth inhibition is 94.3% (active).

Take `COc1ccc(OC)c2cc3ccccc3cc12`: the growth inhibition is 70.2% (active).

Turning to `Nc1ncncc1C(C1=C(O)COC1=O)C1=C(O)COC1=O`, the growth inhibition is 4.8%. On to `CSC1=NNC(SC)=NN1`, for which the growth inhibition is 39.4%.

In the case of `Cc1c(Cl)ccc2c1S(=O)(=O)c1cccc(Cl)c1-2`, the growth inhibition was 37.2%. The value for `[O-][n+]1c2ccc(O)cc2nc2ccc(Cl)cc21` was 86.8% (active); that for `COc1ccc2ccc3ccccc3c2c1C=O` was 57.1%.

Regarding `Nc1ccc2c(c1)C(=O)c1cccc(N)c1C2=O`, the growth inhibition is 72.5% (active). As for `O=C(c1ccc(Cl)cc1Cl)C(Cl)Cl`, the figure is 88.5% (active); as for `COc1cc(C(=O)/C=C/c2ccccc2O)ccc1O`, 91.8% (active); as for `O=Cc1cccc2ccc3ccccc3c12`, 98.8% (active). For `O=C(Nc1ccc(Cl)cc1)OCC#CCCl`, the growth inhibition was 6.8%. The value for `Cn1ccnc1Oc1ccc(Cl)cc1` was 89.2% (active). As for `c1ccc2c(c1)C(=NCCCN1CCCCCC1)c1cccn1-2`, the figure is 89.8% (active).
